High-throughput results deposited in PubChem BioAssay by several laboratories.
An excerpt weighted towards active compounds, which were near 4.2% of everything screened.
NALP1 inh: blocks the NALP1 inflammasome reconstituted in yeast. actives 0.61% (n = 280,000). inhibition, % at 10 µM. S. cerevisiae NALP1/ASC/caspase-1 growth, X-gal OD620, 72 h; in the data active = inhibition mostly above about 24%, no sharp cut-off; inactive = mostly below about 32%
tim10-1 inh: tim10-1 yeast growth inhibition | actives 2.2% (n = 330,000) | S. cerevisiae tim10-1 ts strain growth, BacTiter-Glo, 24 h | inhibition, % at 20 µM;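 active = inhibition of at least 40%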;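 also: mutant grown at 25 °C; 0% = DMSO wells with yeast and 100% = wells holding no yeast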
tim23-1 inh: tim23-1 yeast growth inhibition. S. cerevisiae tim23-1 growth, BacTiter-Glo luminescence, 24 h. inhibition, % at 20 µM. actives 1.3% (n = 330,000);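 active = growth inhibition of the mutant yeast at or above 50%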;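 also: temperature-sensitive mutant grown at 25 °C; plate controls were DMSO-treated mutant yeast for no effect and medium wells lacking yeast for full effect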
TIM10 inh: TIM10 yeast growth inhibition. S. cerevisiae TIM10 strain growth, BacTiter-Glo luminescence, 24 h. inhibition, % at 10 µM. actives 1.4% (n = 330,000). AID 463195;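 active = inhibition of 40% or more at the single tested concentration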;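 also: wild-type TIM10 isogenic control strain grown at permissive 25 °C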
V-ATPase pH: yeast V-ATPase proton transport regulation by pHLuorin; S. cerevisiae, pHLuorin cytosolic pH fluorescence; response, % at 10 µM; actives 0.37% (n = 350,000); AID 504577; in the data active = response mostly above about 7.3%, no sharp cut-off; inactive = mostly below about 5.4%; also: actives read high
NLRP3 yeast inh: inhibitors of NALP3 inflammasome in yeast | Yeast reconstituted NLRP3/ASC/caspase-1, beta-gal luminescence, 24 h | inhibition, % at 10 µM | actives 0.39% (n = 330,000) | AID 2825;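 active = inhibition of 50% or more; inactive = inhibition below 50%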;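 also: plate controls were induced DMSO wells for no effect and uninduced yeast grown without galactose for full effect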
VATPase regulator: regulators of yeast V-ATPase proton transport. shares compounds with V-ATPase pH. S. cerevisiae pHLuorin cytosolic pH. response, % at 10 µM. actives 2% (n = 980). AID 602197; in the data active = response above about 24%;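 also: plate controls were vehicle wells for no effect and positive control wells for full effect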
An asterisk follows results filed as active; . = no result shown.

SMILES | NALP1 inh | tim10-1 inh | tim23-1 inh | TIM10 inh | V-ATPase pH | NLRP3 yeast inh | VATPase regulator
O=S(=O)(c1ccc(F)c(F)c1)N1CCN(Cc2ccc3c(c2)OCO3)CC1 | 22 | 20 | 16 | 13 | -1 | 26 | .
COc1ccccc1NC(=O)C1=C(C)N(c2ccccc2)C(=S)NC1c1cccc(C(F)(F)F)c1 (configuration not stated) | 36 | 37 | 28 | 28 | 5 | 5 | .
Clc1cccc(/C=N/N2CCN(Cc3ccccc3)CC2)c1 | 12 | 19 | 27 | 23 | 14* | 1 | 2
CN1C/C(=C\c2ccc(N3CCOCC3)cc2)C(=O)/C(=C/c2ccc(N3CCOCC3)cc2)C1 | 45 | 31 | 16 | 0 | 0 | 8 | .
CCOC(=O)C1CCN(S(=O)(=O)c2cccc3nonc23)CC1 | 10 | 11 | 14 | 7 | -1 | 17 | .
C#CCNC(=O)C1=C[C@H](C(C)(C)C)C[C@H](OCCCCO)O1 | . | 10 | -2 | 8 | 16* | 19 | 2
Cc1cc(Br)ccc1NC(=O)CN(C)C(=O)C1CCN(C(=O)c2ccc(F)cc2)CC1 | . | -12 | -20 | 2 | 12* | 20 | 1
COc1ccccc1-c1cc(C(=O)NCCc2ccccc2)no1 | 36 | -4 | 9 | 32 | 13* | 14 | 0
CCc1ccc(C(=O)Cn2ncc(Cl)c(Cl)c2=O)cc1 | -20 | 5 | -2 | -1 | 2 | -13 | .
O=C(NCCNC(=O)c1cc(F)cc(F)c1)c1cc(F)cc(F)c1 | 8 | 3 | 4 | -1 | 1 | 13 | .
N#Cc1c(C(F)(F)F)cc(-c2cccs2)nc1SCc1cccnc1 | -1 | 19 | -8 | -17 | 7.7* | 22 | -27
CCCCCn1nc(C(=O)N(CCOC)c2c(N)n(CCCC)c(=O)[nH]c2=O)c2ccccc2c1=O | . | -5 | 4 | 13 | 13* | 15 | -2
COc1ccc(/C=C/C(=O)Nc2cc(C)nn2-c2nc3ccccc3[nH]2)cc1 | 27 | 12 | 6 | 8 | 16* | -6 | -1
Cc1nn(Cc2ccccc2)c(Cl)c1C(=O)NC(C)(C)C | 22 | 22 | 10 | -16 | -1 | 23 | .
Cc1ccc(C(=O)CSc2nnc(-c3ccccc3)o2)cc1 | 1 | -16 | -13 | -3 | -1 | 32 | 2
COc1ccc([C@@H]2CC=C(C(=O)O)CN2S(=O)(=O)c2ccc(C)cc2)cc1OC | . | -13 | -2 | -14 | -2 | 35 | .
Cn1cccc1CC(=O)NNC(=S)Nc1ccc(Cl)cc1Cl | 4 | 32 | 14 | 9 | 16* | 13 | -1
COc1ccc(S(=O)(=O)N2CCC3(CC2)OCCN3S(=O)(=O)c2ccc(OC)cc2)cc1 | . | -6 | 7 | 12 | 1 | 1 | .
CCN(CC)C(=O)CNC(=O)Cc1ccc(Cl)cc1 | 31 | 5 | 4 | -2 | 9.5* | 19 | 2
CC(C)[C@H](NC(=O)c1ccc(F)cc1)C(=O)NC1=NCCS1 | -1 | 16 | 0 | 15 | -2 | -3 | 0
COc1ccc(-c2cc(C)no2)cc1S(=O)(=O)Nc1ccc(NC(C)=O)cc1 | 26 | -3 | -3 | -3 | 1 | 0 | .
O=C(NNS(=O)(=O)c1ccccc1[N+](=O)[O-])c1ccccc1Cl | 17 | -4 | -2 | -10 | 12* | 20 | -2
O=C(O)CSc1nnc(-c2ccccc2)o1 | -5 | -26 | -1 | -6 | 1 | 11 | -1
Cc1cc(=O)oc2cc(NC(=O)c3c(Cl)cnn3C)ccc12 | 20 | -10 | -2 | 3 | 9.2* | 15 | 1
COc1cc(OC)c(OC)cc1/C=N/n1c(C)nc2ccccc2c1=O | -4 | 15 | 15 | 8 | 14* | -10 | 0
SMILES | NALP1 inh | tim10-1 inh | tim23-1 inh | TIM10 inh | V-ATPase pH | NLRP3 yeast inh | VATPase regulator
N#Cc1c(-c2ccccc2)c(-c2ccccc2)n(Cc2ccco2)c1NC(=O)c1cccs1 | -27 | 34 | 12 | 29 | 9.7* | -19 | -6
Cc1cc[n+](-c2nc3ccccc3nc2C(=C=[N-])C#N)cc1 | -9 | 10 | -2 | -8 | 4 | 12 | .
COc1ccc(/C=C2\C(=O)NCC(=O)N2C)cc1 | -2 | -8 | 14 | 3 | 253* | 8 | 6
CCc1cc2c(=O)nc3n(c2s1)Cc1ccccc1/C3=C(/O)c1cccc([N+](=O)[O-])c1 | -9 | 30 | 42 | 28 | -2 | 42 | .
CCc1nc(SCC(=O)Nc2nccs2)c2oc3ccccc3c2n1 | . | 7 | -6 | -10 | 10* | 16 | -1
CCc1nn(C(C)C(=O)N(C)Cc2ccccc2)c(=O)c2cc3occc3n12 (configuration not stated) | -3 | 12 | 17 | 6 | 12* | 13 | -1
O=C(NCCNC(=O)c1ccc(F)cc1)c1ccc(F)cc1 | . | 0 | -8 | 10 | 0 | 0 | 1
c1ccc(CNc2nc(-c3cccnc3)nc3ccccc23)cc1 | 9 | 26 | 39 | -27 | 0 | 20 | .
COc1cc(/C=C(\C#N)C(=O)NC2CCCCC2C)ccc1OS(=O)(=O)c1ccc(C)cc1 (configuration not stated) | 33 | 36 | 36 | 34 | 2 | 19 | .
CN(CCC1CCOCC1)Cc1nc(Cc2ccccc2F)no1 | -4 | -2 | 8 | 8 | 11* | 21 | -3
Cc1cc(C)cc(-n2cc(C(=O)O)c(=O)cc2C)c1 | 2 | 11 | 4 | 16 | 0 | 21 | .
C=CCNC(=O)/C(=C\c1ccc([N+](=O)[O-])cc1)NC(C)=O | -2 | -8 | -1 | 1 | 13* | 18 | 1
COc1ccc(OCCC(=O)OCC(=O)NCCc2ccccc2)cc1 | -10 | 16 | 8 | 5 | 7.6* | 5 | 0
CC(C)(C)c1ccc(S(=O)(=O)NCC(=O)Nc2sc3c(c2C(N)=O)CCCC3)cc1 | 19 | -6 | -5 | -8 | 3 | 17 | .
Clc1ccc(N2CCN(c3cnc4ccccc4n3)CC2)cc1 | 49 | 6 | 1 | 18 | -4 | 22 | .
Cc1ccc(NC(=O)c2ncn(CCCN3CCN(c4ccccn4)CC3)n2)cc1C | . | . | . | . | 13* | . | 2
Cc1n[nH]c(=S)n1Cc1ccccc1 | . | 27 | 10 | 13 | 9.8* | 4 | -7
COc1ccc(CNC(=O)c2cc3ccccc3o2)cc1OC | 27 | 12 | 1 | 2 | -3 | 18 | .
Cc1ccc(NC(=O)CSc2nnc([C@H](C)NC(=O)OC(C)(C)C)o2)c(C)c1 | 10 | 3 | 9 | 17 | 1 | 0 | .
CCOC(=O)c1ccc(NC(=O)C(=O)NCc2ccncc2)cc1 | 24 | -1 | 6 | -14 | 11* | 14 | 1
Cc1occc1C(=O)N/N=C/c1sc(N2CCOCC2)nc1-c1ccccc1 | -10 | 4 | 21 | -12 | 10* | 21 | 1
